A selection: hits, their analogues and other compounds. The true share with any hit is near 2.6%.
ATXN viability – reduces viability in counter-screen for ATXN expression inhibitors. S2 cells (HEK-293 line with an ATXN2-luciferase reporter) viability, CellTiter-Fluor protease fluorescence, 24 h. Potency, µM (series often up to 56.7 µM), most hits filed as cytotoxic. hit rate 0.49% among 400,000. AID 651635; note: potency is the fitted concentration of half-maximal effect; nearly all actives have a fitted effect of over 40% in size
TGFb inhibitor – inhibitors of TGF-b signaling | HepG2 CAGA-GFP TGF-b/SMAD3 reporter, GFP fluorescence, 18 h; TGF-beta stimulated, 500 pg/mL final | Potency, µM (titrated, usually from 46.1 µM), without a hit: top-dose activity, negative = inhibition, most hits filed as inhibitors | hit rate 1.2% among 410,000; note: potency is the fitted concentration of half-maximal effect; % is set by controls: 0 for no effect and ±100 for the full control effect; nearly all actives have a fitted effect of over 65% in size
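First, reporter cells (HEPG2 CAGA-GFP) rested 2 h at 37 degrees C. Next, compounds were pinned in and TGF-beta added to 500 pg/mL final. After 18 h, GFP was imaged per cell and summed per well.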
ATXN2 expr inh – reduces ATXN2 reporter expression in HEK-293 cells | hit rate 0.72% among 360,000 | AID 1745845 | HEK-293 ATXN2-luciferase reporter, luminescence, 24 h | Potency, µM (titrated, usually from 57 µM), without a hit: top-dose activity change, negative = inhibition, actives largely listed as inhibitors; note: potency is the fitted concentration of half-maximal effect; % is set by controls: 0 for no effect and ±100 for the full control effect; nearly all actives have a fitted effect of over 55% in size
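qHTS (up to 57 uM final) was run with 24 h compound exposure of reporter cells at 37 °C. Each well was multiplexed: SteadyGlo luminescence measured ATXN2-luciferase expression after a fluorogenic Gly-Phe-AFC viability readout (25 uM final).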
Giardia kill – Giardia lamblia killing. Giardia lamblia trophozoite viability. activity change, % at 7.66 µM, hits read low. hit rate 0.15% among 340,000; in the data active = activity change below about -80%; inconclusive = between about -30% and that limit;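 note: parasites exposed to compound for two days anaerobically before the ATP read; % is set by controls: 0 for no effect and ±100 for the full control effect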
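Media and compound were dispensed first, then trophozoites at 100 cells/well; plates sat 48 hrs at 37 deg C without oxygen before ATP luminescence reagent was added and read after 15-30 min at room temperature.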
HepG2 tox – counter-screen for TGF-b inhibitors: cytotoxicity in HepG2 cells; HepG2 CAGA-GFP viability, ATP luminescence, 18 h; Potency, µM (highest dose often 46.1 µM), for inactives: at the highest dose activity change, negative = cytotoxicity, most hits filed as cytotoxic; hit rate 0.76% among 410,000; note: potency is the fitted concentration of half-maximal effect
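CellTiter-Glo luminescence gave cytotoxicity after 18 hours at 37 degrees C. The cells were HepG2 CAGA-GFP in 1% FBS DMEM, stimulated with 500 pg/mL TGF-beta after compound addition. %Activity was normalised to no-cell wells (complete cell-killing) and DMSO (no toxicity), and curves were fitted and classified.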
uPA generation – blocks generation of uPA at the cell surface; AID 540303; cell surface uPA generation assay, qHTS; Potency, µM (series often up to 38.3 µM), inactives show at the highest dose activity change, negative = inhibition, usual class: inhibitors; hit rate 0.31% among 330,000; active = well fitted inhibition curve with a large enough effect; inconclusive = small, poorly fitted or top-dose-only effect; inactive = no such curve, though single readings can be large or run the other way; tested in mouse RAW 264.7 cells; note: potency is the fitted concentration of half-maximal effect; % is set by controls: 0 for no effect and ±100 for the full control effect; nearly all actives have a fitted effect of over 55% in size
An asterisk follows results filed as active; i = inactive; ? = inconclusive; nt = no result shown; ! = not active in a repeat. Unless noted, calls come from the whole dose curve; as a rule, active = well fitted curve in the direction sought with a large enough effect; inconclusive = small, poorly fitted or top-dose-only effect, or another doubt; inactive = no such curve, though single readings can be large; an effect the other way counts as inactive or inconclusive.

SMILES	ATXN viability	TGFb inhibitor	ATXN2 expr inh	Giardia kill	HepG2 tox	uPA generation
CN(CC(=O)N1CCOCC1)Cc1c(Cl)cccc1NC(=O)c1ccccc1	i	nt	nt	nt	nt	nt
Cc1ccc(S(=O)(=O)Nc2ccc(SC(F)F)cc2)c(C)c1	?	13µM*	-37%	-2	-72%	5%
COc1ccc(C(=O)N2CCN(c3nc4c(C)c(Cl)ccc4s3)CC2)c(OC)c1	i	?	-10%	nt	11µM*	nt
O=S1(=O)c2ccc(Br)cc2N2CCC[C@@H]2CN1Cc1ccc(Cl)cc1	i	-25%	-5%	17	-17%	?
CCS(=O)(=O)NCc1c(C)ncc2c1CCN(C(=O)c1ccc(F)cc1)C2	i	nt	nt	nt	nt	nt
CC(CNC(=S)Nc1cc(F)cc(F)c1)CSc1ccc(Cl)cc1 (stereo not drawn)	?	18µM*	?	13	-75%	4%
N#Cc1ccsc1NC(=O)CN1CCCCCC1	i	0%	-4%	-6	-2%	7%
COc1cccc(/C=N/NC(=S)NC2CC3CC2C2C=CCC32)c1O (stereo not drawn)	i	-4%	-22%	-25	-19%	7%
COc1ccc(CC2C(=O)Nc3ccc(Br)cc32)cc1OC (stereo not drawn)	nt	-19%	nt	nt	16µM*	nt
Cc1ccc(-c2csc(C(O)c3ccccc3)n2)cc1C (stereo not drawn)	i	-5%	37%	nt	-22%	nt
COc1ccc(S(=O)(=O)CC(=O)c2cc3cc(Br)ccc3oc2=O)cc1	i	13µM*	nt	12	-61%	-19%
CCN1CCN(c2ccc(S(=O)(=O)N3CCCCC3)cc2NC(=O)Cc2ccc(Cl)c(Cl)c2)CC1	i	16µM*	-11%	5	18µM*	?
COc1cccc(CNC(=O)c2c(OC)cc(=O)n3c2CCN(C(=O)c2cc(F)cc(F)c2)CC3)c1	i	nt	nt	nt	nt	nt
CCc1c(C)nc(SCCOc2ccc(OC)cc2)[nH]c1=O	i	4%	3%	2	0.32µM*	1%
Cn1c(NCCN2CCCC2)nc2cc(-c3ccccc3)sc2c1=O	i	26%	?	nt	-7%	nt
NCC(=O)c1c[nH]c2ccccc12	nt	-1%	nt	nt	0%	nt
O=C(CSc1ccncc1)NCC1Cc2cccc(-c3cncnc3)c2O1 (stereo not drawn)	i	nt	nt	nt	nt	nt
COC(=O)c1ccc(CN2C[C@H](Sc3ccccn3)C[C@H]2C(=O)N(C)C)cc1	i	nt	nt	nt	nt	nt
CC(C)c1c(C(=O)NCc2cccnc2)cnn1-c1nccc(-c2cccs2)n1	i	nt	nt	nt	nt	nt
CCS(=O)(=O)NCc1c(C)ncc2c1CCN(C(=O)c1csc(-c3cccs3)n1)C2	i	nt	nt	nt	nt	nt
CC(C)Oc1ccc(C(CCN)C2CCCCC2)cc1 (stereo not drawn)	nt	?	?	0	11µM*	-12%
Cc1ccc(S(=O)(=O)/N=C2/C=C(C3C(=O)CC(C)(C)CC3=O)C(=O)c3ccccc32)cc1	i	?	17%	12	-76%	-10%
O=C1CC(/C=C/c2ccc(Cl)cc2)=Nc2ccccc2N1	?	11µM*	-20%	-8	-41%	?
COc1ccccc1C1C([N+](=O)[O-])=CC([N+](=O)[O-])=CN1C (stereo not drawn)	i	5%	2%	-83*	-23%	-9%
Cc1cc(C)c2nc(NNC(=O)c3ccc(S(=O)(=O)N4CCCC(C)C4)cc3)sc2c1 (stereo not drawn)	i	?	-35%	24	-41%	5.6µM*
SMILES	ATXN viability	TGFb inhibitor	ATXN2 expr inh	Giardia kill	HepG2 tox	uPA generation
CCOC(=O)C1(Cc2ccc(OC)cc2)CCN(C(=O)c2ccoc2C)CC1	i	-8%	-4%	-1	-2%	-10%
COc1ccc2c(c1)OC(C)CN(CCNC(=O)C1CCOC1)C2 (stereo not drawn)	i	nt	nt	nt	nt	nt
CCCCc1ccc(NC(=S)NCCc2ccc(F)cc2)cc1	i	16µM*	-9%	-3	-105%	0%
COc1ccccc1NC(=S)N(Cc1ccco1)Cc1cc2cc(C)c(C)cc2[nH]c1=O	?	0%	-5%	-4	10%	4µM*
CCOc1ccc(NC(=O)c2c(NCc3cccs3)sc3c2CCCCC3)cc1	nt	?	nt	nt	-16%	nt
Cc1ccc(C(=O)CSc2nnc(COc3ccccc3)o2)cc1	i	-5%	-6%	-27	6.3µM*	1%
Cn1cc(-c2csc(C(C)(O)c3cccnc3)n2)cn1 (stereo not drawn)	i	7%	0%	nt	2.2µM*	nt
Cc1c(C(=O)Nc2ccc(S(=O)(=O)N(C)C3CCN(C)CC3)cc2)oc2ccccc12	?	?	?	4	-47%	-6%
O=C(Cc1ccc2c(c1)OCO2)N1CCOc2ccc(CN3CCOCC3)cc2C1	i	nt	nt	nt	nt	nt
O=C1C=CC(=O)N1c1ccccc1N1C(=O)C=CC1=O	35µM*	?	?	7	-95%	-19%
O=C(Nc1ccccc1)c1nc[nH]c1C(=O)NCCCNC(=O)c1[nH]cnc1C(=O)Nc1ccccc1	i	27%	7%	14	1%	5%
Oc1ccc(C[C@@H]2CNC(=S)N2CCCCC2CCCCC2)cc1	?	13µM*	-10%	-8	-107%	-12%
CCCCC[C@@H]1[C@@H]2C(=C(OCC)C[C@@H]3C(=O)N(c4ccccc4)C(=O)[C@H]23)[C@H](c2ccccc2)N1S(=O)(=O)c1ccc(C)cc1	i	-18%	-8%	nt	-2%	nt
CCCC(=O)NC(c1ccccc1Cl)c1ccc2cccnc2c1O (stereo not drawn)	i	?	3.2µM*	14	-3%	-7%
Cc1cc2c(cc1C)N[C@]1(C[C@H]3CCCC(=O)N4CC[C@@H](C1)[C@@H]34)C(=NC(C)(C)CC(C)(C)C)N2	?	?	-16%	-12	10µM*!	-4%
CCOC(=O)c1c(C)sc2c1N(C(=O)CN(CC)CC)c1cc(Cl)ccc1S2	?	?	32µM*	-1	-14%	2%
Cc1ccc(S(=O)(=O)N2CCOCC2)cc1NC(=O)c1cc2c(s1)CCC2	?	-4%	-2%	4	-17%	2%
O=S(=O)(Nc1nc2ccccc2nc1Cl)c1ccc(Cl)cc1	nt	13µM*	-16%	8	-43%	-21%
O=[N+]([O-])c1ccccc1S(=O)(=O)Oc1ccc(/C=N/n2cnnc2)cc1	i	2%	0%	-81*	-27%	-3%
Cc1nc([N+](=O)[O-])c(Br)n1CC(=O)c1ccc2ccccc2c1	32µM*	?	?	-3	10µM*	-13%
O=C(O)c1ccc(O)c2ncc(N3CCOCC3)cc12	nt	nt	-8%	nt	nt	nt
CN(C)c1ccc(-c2noc(C3CCN(S(=O)(=O)c4cccc(Cl)c4)CC3)n2)cc1	i	-18%	-21%	-11	-23%	nt
Clc1cccc(Cc2c(-c3ccco3)nc3ccc(Cl)cn23)c1	nt	18µM*	?	nt	-113%	nt
